Source: PubChem
This is a sample that favours compounds with a hit; in the whole collection about 6.1% have one here.
D1 ag: agonists of human D1 dopamine receptor; P21728; HEK293 T-REx D1 cells, calcium flux, agonist mode; activation, % at 2 µM; actives 1% (n = 360,000); in the data active = activation above about 30%
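Tetracycline-induced HEK293 TREx D1 cells, force-coupled to calcium signalling, were dye-loaded with a no-wash calcium kit. Compound was pin-added after a 10 s baseline. Fluorescence was read kinetically at 1 cycle/s for 180 s, with calcium rises flagged as agonism.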
D3 antag: blocks the human D3 dopamine receptor. P35462. D3R cells, DiscoveRx beta-arrestin luminescence, antagonist mode; stronger effect = lower value. max response, negative = inhibition, %. actives 2.5% (n = 360,000); in the data active = max response below about -50%
Target sequence (P35462 whole entry, looked up): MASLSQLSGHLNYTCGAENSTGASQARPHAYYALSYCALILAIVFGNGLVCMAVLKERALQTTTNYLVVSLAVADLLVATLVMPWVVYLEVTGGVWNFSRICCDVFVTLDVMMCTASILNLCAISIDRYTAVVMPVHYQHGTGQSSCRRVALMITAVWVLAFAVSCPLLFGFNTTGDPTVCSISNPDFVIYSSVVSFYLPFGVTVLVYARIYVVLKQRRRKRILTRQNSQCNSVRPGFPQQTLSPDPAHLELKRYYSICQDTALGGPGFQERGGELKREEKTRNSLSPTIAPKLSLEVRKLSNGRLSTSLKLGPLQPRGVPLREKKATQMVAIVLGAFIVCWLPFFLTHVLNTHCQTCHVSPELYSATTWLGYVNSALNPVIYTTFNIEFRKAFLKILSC
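Cells expressing the human receptor were seeded at 1500 cells/well, incubated overnight at 37 degrees C in 5% CO2, then exposed to library compounds with dopamine controls for 90 minutes at 37 degrees C before luminescent detection.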
D1 antagonist: antagonists of human D1 dopamine receptor; actives 3.2% (n = 360,000); HEK293 TREx D1 cells, calcium flux, dopamine EC80; stronger effect = lower value; P21728; activity change, negative = inhibition, % at 10 µM; in the data active = activity change below about -30%
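Calcium flux readout: force-coupled, inducible Hek293 Trex D1 line, cells induced overnight at 30 C with tetracycline, dye-loaded 30–90 min at RT. Antagonism scored against EC80 dopamine challenge given 180 s after compound.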
D1 PAM: enhances dopamine response at the human D1 receptor; P21728; HEK293 TREx D1 cells, calcium flux, dopamine EC20 potentiation; potentiation, % at 10 µM; actives 0.036% (n = 360,000); in the data active = potentiation above about 30%
DRD3 agonist: agonists of human D3 dopamine receptor. D3R DiscoveRx beta-arrestin cells, luminescence, 90 min. P35462. actives 0.58% (n = 410,000). max activation, %. AID 652048; in the data active = max activation above about 30%
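Agonist-mode cell screen: cells plated at 1500/well and incubated overnight at 37 °C, then exposed to library compounds for 90 min at 37 °C. Detection reagent was added for 30–60 min at room temperature, and luminescence was read.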
Of the large screens only hits and unclear results are named; the others gave an inactive call; ! = not active in a repeat.

COc1ccc(N2C(=O)C3ON(C4SC(=S)N(C)C4(C)C)C(c4ccc([N+](=O)[O-])cc4)C3C2=O)cc1 (stereo unspecified)	D3 antag -65.0
COc1cccc(NC(=O)c2nc(S(C)(=O)=O)ncc2Cl)c1	D3 antag -109
O=C(CSc1nnnn1Cc1ccccc1)c1ccccc1	D3 antag -57.8
COc1ccc(C(CNC(=O)COc2ccc(Cl)c(C)c2)N2CCCCC2)cc1 (stereo unspecified)	D3 antag -95
CCC(C)N1CCN(C(=O)c2cccs2)CC1 (stereo unspecified)	D3 antag -65 (no result: D1 ag, D1 antagonist, D1 PAM)
O=C(O)c1cccnc1SCc1cccc(Cl)c1	D1 antagonist -40!
Cc1ccccc1C(=O)NC1CCN(Cc2ccccc2)CC1	D1 antagonist -33
Cc1nn(-c2nc(-c3ccc(F)cc3)cc(C(F)(F)F)n2)c(C)c1Br	none (no result: D3 antag)
CCN1CCN(c2c(S(=O)(=O)c3ccc(C)c(C)c3)cnc3cc(OC)c(OC)cc23)CC1	D1 antagonist -66 (no result: D3 antag)
CCC(=O)Nc1cc(-c2nc3ccccc3s2)c(Cl)cc1Cl	none (no result: D3 antag)
CCOc1ccc(-n2ccn3c(CC(C)CC(=O)O)nnc3c2=O)cc1 (stereo unspecified)	none (no result: D3 antag)
CC(CCc1ccccc1)NCC#N (stereo unspecified)	DRD3 agonist 32.3
Oc1nc(Nc2ccc(F)cc2)sc1/C=C1\C=Nc2ccccc21	none
Cc1cc2ncn(S(=O)(=O)N3CCOCC3)c2cc1C	none
CCCCNc1c(-c2ccc(SC(C)CC)cc2)nc2ccccn12 (stereo unspecified)	DRD3 agonist 30!
Cc1ccc(C(=O)Nc2onc3c2CCCC3)cc1	none (no result: D3 antag)
COCCc1nn2c(=O)cc(COC(=O)c3ccc4c(c3)OCO4)nc2s1	none (no result: D3 antag)
Cc1ccc(-c2cn3c(=O)cc(C)[nH]c3n2)cc1	D1 antagonist -40.0
COC(=O)c1c(/N=C/N(C)C)sc2c1CCN(c1ncc(C(F)(F)F)cc1Cl)C2	D1 antagonist -30.8
c1ccc(COc2ccc(OCCN3CCCC3)cc2)cc1	D1 ag 48
O=S(=O)(c1ccc2c(c1)C(=NO)c1cc(S(=O)(=O)N3CCCCC3)ccc1-2)N1CCCCC1	D3 antag inconclusive
COCCCn1c(SCC(=O)NCc2ccccc2)nc2c(sc3ccccc32)c1=O	D1 antagonist -39.5 (no result: D3 antag)
O=C(NCC(c1ccco1)S(=O)(=O)c1cccs1)c1ccc(F)c(F)c1 (stereo unspecified)	none (no result: D3 antag, D1 antagonist)
CCOCCCNC(=O)c1ccc(C2SCC(=O)N2Cc2ccccc2)cc1 (stereo unspecified)	none
CC(C)COc1ccc(C(=O)Nc2ccc(NC(=O)c3ccco3)cc2)cc1	D1 antagonist -35
Cc1cc2oc(=O)cc(C)c2c2occ(-c3ccc(Cl)cc3)c12	none (no result: D3 antag)
Cc1ccccc1C(=O)NNC(=S)NC(=O)c1cccs1	D1 ag 136
Cc1ccc(N(C)C(=O)Cn2cc(S(=O)(=O)N3CCCC3)c(S(=O)(=O)N3CCCC3)c2)cc1	none (no result: D3 antag)
COc1ccccc1C(=O)NCCC(=O)NCCc1ccccc1	D1 antagonist -77
Cc1ccc2c(c1)C(c1ccc(F)cc1)N(C(=O)COc1ccc(Cl)cc1Cl)CC(=O)N2 (stereo unspecified)	none (no result: D3 antag)
CCCCn1nnc(NC(=O)c2cc3ccccc3o2)n1	D1 antagonist -36
N#Cc1cn(CC(=O)N2CCc3ccccc3C2)c2ccccc12	D3 antag -53
CCCCCc1c(C)nc(N2CCc3ccccc3C2)[nH]c1=O	none
CC1CCC(NC(=O)CN2CCC(n3nnc4cc(F)ccc43)CC2)CC1 (stereo unspecified)	D3 antag -67
CCOC(=O)c1[nH]c(C)c(CCC(=O)NCc2ccccc2Cl)c1C	none (no result: D3 antag)
O=C(COC(=O)/C=C/C(=O)OCC(=O)NC12CC3CC(CC(C3)C1)C2)NC12CC3CC(CC(C3)C1)C2	D3 antag -59
O=C(CSc1ccncc1)Nc1ccc2ccccc2c1	D1 antagonist -31
CCC(C)(C)c1ccc(CC(C)CN2C[C@@H](C)O[C@@H](C)C2)cc1 (stereo partly specified)	none (no result: D1 ag, D3 antag, D1 antagonist, D1 PAM)
